D1 PAM – Potentiators of Human D1 Dopamine Receptor: qHTS; HEK293 TREx D1 cells, calcium flux, dopamine EC20 potentiation; potentiation, % at 10 µM; 360,000 compounds, 0.036% hits; in the data active means potentiation above about 30%
BCR signal inh – qHTS Assay to Find Inhibitors of Chronic Active B-Cell Receptor Signaling; ABC-DLBCL IkBa-CBG/CBR reporter, luminescence ratio, 4 h; Potency, µM (top dose mostly 46.1 µM), hits mostly inhibitors; 340,000 compounds, 0.05% hits; AID 493014, 2011; active means well fitted inhibition curve with a large enough effect in the signal ratio, with a control signal flat, not every such curve was filed as active; inconclusive means small, poorly fitted or top-dose-only effect, or effect the other way, or a change in a side signal; the % refers to the signal ratio
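Doxycycline induced both beetle luciferases in TMD8 lymphoma cells; IKK-driven degradation limits the IkappaBalpha-fused green signal, while red luminescence normalises for cell number and nonspecific effects. Compounds tested up to 46 uM, 4 hrs.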
D1 antag – Antagonist of Human D 1 Dopamine Receptor: qHTS | D(1A) dopamine receptor (Homo sapiens), P21728 | HEK293 TREx D1 cells, calcium flux, dopamine EC80; active compounds read low | activity change, negative = inhibition, % at 10 µM | 360,000 compounds, 3.2% hits; in the data active means activity change below about -30%
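HEK293 T-REx cells expressing inducible, force-coupled D1 receptor; no-wash Ca dye, 30–90 min RT. Cmpd → 180 s read at 1 Hz → EC80 DA → 180 s read.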
D3 antag – qHTS of D3 Dopamine Receptor Antagonist: qHTS. D3R cells, DiscoveRx beta-arrestin luminescence, antagonist mode; active compounds read low. max response, negative = inhibition, %. 360,000 compounds, 2.5% hits. D(3) dopamine receptor (Homo sapiens), P35462; in the data active means max response below about -50%; inconclusive means no clear call, values can overlap the other calls
Target sequence (P35462 whole entry, looked up): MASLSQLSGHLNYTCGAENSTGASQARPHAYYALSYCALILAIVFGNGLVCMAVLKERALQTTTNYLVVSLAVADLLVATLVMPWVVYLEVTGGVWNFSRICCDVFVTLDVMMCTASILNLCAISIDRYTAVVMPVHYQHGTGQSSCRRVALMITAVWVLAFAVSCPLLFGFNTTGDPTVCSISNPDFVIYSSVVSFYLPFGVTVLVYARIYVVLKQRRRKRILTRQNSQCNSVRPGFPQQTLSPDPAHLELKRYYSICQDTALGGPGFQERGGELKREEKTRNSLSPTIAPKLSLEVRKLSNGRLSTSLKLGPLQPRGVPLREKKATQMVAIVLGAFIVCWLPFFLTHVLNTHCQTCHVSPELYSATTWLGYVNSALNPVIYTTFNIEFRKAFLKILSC
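Cells plated overnight at 1500 cells/well, then exposed to library compounds with dopamine controls for 90 minutes at 37 degrees C. DiscoveRx reagent added for 30–60 minutes at room temperature; luminescence read, quantitative HTS format.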
DRD3 agonist – qHTS of D3 Dopamine Receptor Agonist: qHTS | D(3) dopamine receptor (Homo sapiens), P35462 | D3R DiscoveRx beta-arrestin cells, luminescence, 90 min | max activation, % | 410,000 compounds, 0.58% hits | AID 652048, 2013; in the data active means max activation above about 30%
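Cells at 1500/well, incubated overnight, then treated with pinned compounds (dopamine as control) for 90 min at 37 degrees C. DiscoveRx reagent added for 30 - 60 minutes at room temperature; luminescence read.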
D1 agonist – Allosteric Agonists of the Human D1 Dopamine Receptor: qHTS; D(1A) dopamine receptor (Homo sapiens), P21728; 360,000 compounds, 1% hits; HEK293 T-REx D1 cells, calcium flux, agonist mode; activation, % at 2 µM; in the data active means activation above about 30%
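Tetracycline-induced HEK293 TREx D1 cells, force-coupled to calcium signalling, were dye-loaded with a no-wash calcium kit. Compound was pin-added after a 10 s baseline. Fluorescence was read kinetically at 1 cycle/s for 180 s, with calcium rises flagged as agonism.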
Numbers stand for hits; n = inactive; u = inconclusive; x = no result shown; ! = a repeat was not active. Only some compounds are listed: those with a hit (about 6% of all), similar ones and a draw of the others.

SMILES | D1 PAM | BCR signal inh | D1 antag | D3 antag | DRD3 agonist | D1 agonist
COc1ccc(CCNC(=O)CN2C(=O)COc3ccc(C)cc32)cc1OC | n | x | n | x | n | n
O=C(Nc1ccc(-c2nc3ccccc3s2)c(O)c1)c1ccc(Br)cc1 | n | x | -33 | x | n | n
Cn1ncc([N+](=O)[O-])c1C(=O)Nc1ccccc1C#N | x | x | x | n | n | x
CCN(CC)S(=O)(=O)c1ccc(N2CCCCC2)c(NC(=O)/C(C#N)=C/c2ccc(OC)cc2)c1 | n | n | n | n | n | n
COC(=O)CSc1cccc2c1C(=O)CC2c1ccccc1 (stereo not given) | n | n | -33.1 | n | n | n
COc1ccc(Cc2nc3ccc(C(=O)N(C)CCCN4CCOCC4)cc3o2)cc1 | n | n | -49 | n | n | n
CCC(C)NC(=O)c1cc(Sc2cccc(Cl)c2)nc2ccccc12 (stereo not given) | n | n | -61.0 | x | n | n
O=C(Nc1nc2ccc(F)cc2s1)c1nc(S(=O)(=O)Cc2ccccc2F)ncc1Cl | n | x | -34.1 | x | n | n
CCCC(=O)NCc1ccc2c(c1)cc(C)n2C | n | n | n | n | n | n
Cc1c(Cl)cccc1Nc1nc(N)nc(CN2CCc3ccccc3C2)n1 | n | u | n | -64.0 | n | n
CCOc1cc(-c2nc(-c3ccc(-c4ccc(OC)cc4)nc3OC)no2)cc(OCC)c1OCC | n | x | n | x | n | n
Cc1cc(=O)oc(C)c1C(=O)OC(C(=O)c1ccccc1)c1ccccc1 (stereo not given) | n | n | -42 | n | n | n
CCOC(=O)C1CCCN(CCC(=O)Nc2cc(C)cc(C)c2)C1 (stereo not given) | n | n | n | n | n | n
O=C(Nc1nc(-c2ccc(F)c(F)c2)cs1)c1ccc(OCC2CCCO2)cc1 (stereo not given) | n | n | n | n | n | n
CCc1nc2ccc(C(=O)NCCOc3ccc(OC)cc3)cn2c1N(C)C(=O)Cc1ccccc1 | x | x | x | n | n | x
CCn1c(SCCN2CCCCC2)nnc1-c1ccc(S(=O)(=O)N2CCOCC2)cc1 | n | n | n | -74.0 | n | n
O=S(=O)(Cc1cc(-c2ccccc2Cl)no1)c1ccccc1 | n | n | n | n | n | 37
CCOC(=O)c1cc2ccccc2n1CCN(CC)CC | n | n | n | u | n | n
CCOCC(=O)N(CC)Cc1ccccc1 | n | n | n | n | n | n
S=C(NCc1ccncc1)Nc1ccc(Br)cc1 | n | n | n | n | n | n
Cc1ccc(-n2ncc3c(NCCO)ncnc32)cc1Cl | n | u | -39.3 | x | n | n
CCN(CC)CCOc1ccc(Cc2ccccc2)cc1 | x | x | x | x | n | x
CCOc1cccc(OCCCNCCCOC)c1 | n | n | n | -58.7 | n | n
N#Cc1ccc(C(=O)Nc2cc(S(=O)(=O)N3CCOCC3)ccc2N2CCOCC2)cc1 | x | x | x | n | n | x
CCN1CCN(CC(=O)Nc2ccc(Cl)c(S(=O)(=O)N(C)C)c2)CC1 | n | n | n | n | n | n
SMILES | D1 PAM | BCR signal inh | D1 antag | D3 antag | DRD3 agonist | D1 agonist
Cc1nn(Cc2ccccc2)c2sc(C(=O)N3CCN(Cc4ccc5c(c4)OCO5)CC3)cc12 | n | x | -31 | u | n | n
CCC(=NNc1ccc([N+](=O)[O-])cc1[N+](=O)[O-])c1ccccc1 | x | x | x | n | n | x
COc1ccc(C(=O)C(=O)N2CCN(c3ccc(C)cc3)CC2)cc1OC | x | x | x | n | n | x
CCOC(=O)C1CCN(C(c2ccc(C)cc2)c2sc3nc(-c4ccco4)nn3c2O)CC1 (stereo not given) | n | n | x | x | n | n
Fc1ccc(-c2cc(-c3nc(-c4ccccc4)no3)[nH]n2)cc1 | n | x | n | x | n | n
O=S(=O)(c1ccccc1)N1CCN(C2CCN(Cc3ccccc3)CC2)CC1 | n | n | n | u | n | n
Brc1ccc(CN2CCN(Cc3c[nH]c4ccccc34)CC2)cc1 | n | u | n | -64 | n | n
O=C(COC(=O)/C=C/c1ccc(F)cc1)Nc1ccc2[nH]c(=O)[nH]c2c1 | n | n | n | n | n | n
Cc1ccc(NS(=O)(=O)c2ccc3[nH]c(=O)oc3c2)cc1Cl | n | n | n | n | n | n
COc1ccc(NC(=O)c2cccc(N3C(=O)C4CC=C(C)CC4C3=O)c2)c(OC)c1 (stereo not given) | n | u | -51 | n | n | n
Cc1nc(SCc2cccc(Cl)c2)nc2c1CCCC2 | n | x | n | x | n | n
O/C(=C\c1nc2ccccc2nc1/C=C(\O)c1ccccc1)c1ccccc1 | n | u | n | -67 | n | n
COc1cccc(C(=O)N(Cc2ccccc2)Cc2cc3cc4c(cc3[nH]c2=O)OCCO4)c1 | n | n | n | n | 33 | n
Cc1cccc(Cc2ccc(Cl)nn2)c1 | n | n | -38.1 | n | n | n
COc1cc(-c2nc(S(=O)(=O)c3ccc(Br)cc3)c(N3CCOCC3)o2)cc(OC)c1OC | n | x | n | x | n | n
O=C(CCCN1CCN(c2ccc(F)cc2)CC1)NC1c2ccccc2CSc2ccccc21 (stereo not given) | x | x | x | x | n | x
Cc1ccc(N(Cc2ccccc2)C(=O)CSC(C)C(=O)Nc2cc(C)on2)cc1 (stereo not given) | x | x | x | n | n | x
COc1ccc(OC)c(S(=O)(=O)N2CCN(c3ccccn3)CC2)c1 | n | n | n | -104 | n | n
COc1ccccc1NS(=O)(=O)c1cc(NC(=S)NCCN2CCOCC2)ccc1N1CCOCC1 | n | n | -34 | n | n | n
C/C=C/c1ccc(OCC(=O)Nc2ccncc2)c(OC)c1 | n | n | n | n | n | n
O=C(C[n+]1cc(-c2ccc(F)cc2)n2c1CCC2)Nc1nc(-c2ccc(F)cc2)cs1 | n | u | -31 | n | n | n
NC(=O)CC(NC(=O)c1ccccc1)c1ccc(NCC2CC2)c([N+](=O)[O-])c1 (stereo not given) | n | n | -44 | n | n | n
CCCCC(=O)NC(NC(=S)N1CCOCC1)C(Cl)(Cl)Cl (stereo not given) | n | n | -34 | n | n | n
Cc1ccc(N2CCN(c3nc4ccccc4n4nnnc34)CC2)c(C)c1 | n | x | n | x | n | n
CCCCc1c(CCC)c(=N)c2ccccc2n1C | n | u | n | -73 | n | n
